In all, about 52,000 compounds went through this assay and about 4,300 (8.3%) were called active. No stated cut-off is given here; in the data, active means survival mostly below about 52% (no sharp cut-off); inactive means mostly above about 56%. This excerpt belongs to a sample that is enriched for actives.
Tested on: DeltatarO mutant
Assay: growth inhibition of S. aureus wild type versus tarO mutant, primary screen, teichoic acid synthesis inhibitors, RN4220, OD600 (AID 463173)
Settings: OD600, 18 h, stronger effect = lower value, screened at 18.75 µg/mL (by protocol)

| SMILES | survival |
| --- | --- |
| COc1cccc(N2CCN(c3ncnc4onc(-c5ccc(F)cc5)c34)CC2)c1 | 83% (inactive) |
| Cn1cnc(S(=O)(=O)N2CCC(C(=O)N3CCN(c4ccccc4F)CC3)CC2)c1 | 75% (inactive) |
| Cc1cc(C)cc(OCc2ccc(C(=O)Nc3ccccc3F)o2)c1 | 45% (inactive) |
| COc1cccc(NC(=O)CC2Nc3cc(C)c(C)cc3NC2=O)c1 (centres undefined) | 89% (inactive) |
| CCN(c1ccccc1C)S(=O)(=O)c1nnc(NC(=O)c2ccccc2C)s1 | 15% (active) |
| O=S(=O)(c1ccccc1)c1cccc(S(=O)(=O)N2CCCC2)c1 | 86% (inactive) |
| CC(C(=O)O)N1CCCCC1 (centres undefined) | 79% (inactive) |
| COC(=O)c1sc(-c2ccccc2)cc1NC(=O)Nc1ccccc1Cl | 43% (inactive) |
| CCOC(=O)C1CCCN(C(=O)c2ccc3c(c2)N(Cc2ccccc2)C(=O)c2ccccc2S3=O)C1 (centres undefined) | 120% (inactive) |
| Cc1cc(C(F)(F)F)n2nc(-c3ccc(Br)cc3)cc2n1 | 66% (inactive) |
| Cn1c(=O)c2c(nc(SCC(=O)Nc3ccc(F)cc3)n2Cc2ccc(Cl)cc2)n(C)c1=O | 31% (active) |
| COc1ccc(OC)c(CNCc2c(C(=O)O)n(Cc3ccccc3)c3cc(OC)ccc23)c1 | 77% (inactive) |
| CCCCc1c(C)[nH]c2ccccc2c1=O | 83% (inactive) |
| COc1ccc(CNC(=O)c2ccc(-c3nc(CSc4ccccc4)c(C)o3)cc2)c(OC)c1 | 85% (inactive) |
| CCN(CC)CCNC(=O)c1ccc2c(c1)sc1nc(-c3ccc(F)cc3)cn12 | 29% (active) |
| O=C1Nc2ccc(S(=O)(=O)Nc3ccccc3O)c3cccc1c23 | 62% (inactive) |
| COc1ccc(OC)c(CNC(=O)c2cc3ccc4cccnc4c3[nH]2)c1 | 112% (inactive) |
| CCc1cc(=O)oc2c(C)c3c(cc12)CN(CCc1ccccc1OC)CO3 | 51% (inactive) |
| Cn1nc(C(=O)N2CCN(c3cccc(Cl)c3)CC2)c2c1-c1ccccc1S(=O)(=O)C2 | 37% (active) |
| CCN(CC)CC(C)CNC(=O)c1cc(-c2ccc(Br)s2)nc2ccccc12 (centres undefined) | 31% (active) |
| CCNC(=O)c1ccc(-n2c(-c3ccccc3)cc3c2CCCCC3)cc1 | 43% (active) |
| CCOC(=O)c1c(NC(=O)c2cc3nc(-c4ccc(Br)cc4)cc(C(F)(F)F)n3n2)sc(C(C)=O)c1C | 83% (inactive) |
| CCOc1ccc(NC(=O)CCc2c(C)nc3cc(-c4ccc(Cl)cc4)nn3c2C)cc1 | 35% (active) |

| SMILES | survival |
| --- | --- |
| CCCCn1cnc2cc(NCc3ccccc3Cl)ccc21 | -16% (active) |
| Cc1ccc(-c2ccc(=O)n(C(C)C(=O)Nc3ccccc3Cl)n2)cc1C (centres undefined) | 66% (inactive) |
| Cc1nc2c(Cl)cc(Cl)cc2[nH]1 | 88% (inactive) |
| COc1ccc(S(=O)(=O)c2c(Nc3ccc(C)cc3)sc(C(=O)c3ccc(C)cc3)c2N)cc1 | 105% (inactive) |
| O=C(CSc1ncc2c(n1)-c1ccccc1N(Cc1ccc(F)cc1)S2(=O)=O)NCc1ccccc1 | 87% (inactive) |
| O=C(CSc1c2c(nc3cc(Cl)ccc13)CCCC2)NCc1ccccc1Cl | 75% (inactive) |
| Cc1ccc(-n2ncc(C(=O)N3CCN(C4CCCCC4)CC3)c2C2CCN(C(=O)OC(C)(C)C)CC2)cc1 | 82% (inactive) |
| CC(=O)Nc1cccc(NC(=O)C2CCCN2C(=O)Nc2ccccc2Cl)c1 (centres undefined) | 113% (inactive) |
| Cc1ccccc1OC(=O)c1nc(SCc2ccccc2F)ncc1Cl | 107% (inactive) |
| CC(C)(C)c1ccc(-c2noc(CCC(=O)Nc3cccc(Cl)c3)n2)cc1 | 87% (inactive) |
| COc1cc2c(cc1OC)C(CC(=O)Nc1ccccc1)C(=O)NN=C2C (centres undefined) | 103% (inactive) |
| CCCCc1nn2c(=O)cc(COC(=O)c3ccc(NC(=O)C(CC)CC)cc3)nc2s1 | 94% (inactive) |
| Cn1cc(S(=O)(=O)c2ccc(Cl)cc2)c(=O)c2cc(F)c(N3CCCC3)cc21 | 73% (inactive) |
| COc1cccc(CNC(=O)Cn2c(=O)n3nc(-c4cccc(C)c4)nc3c3ccccc32)c1 | 93% (inactive) |
| COc1ccc(C(=O)Nc2cccc(-c3cn4ccsc4n3)c2)c(OC)c1 | 70% (inactive) |
| Cc1cccc(NC(=O)CN2C(=O)CSc3ccc(S(=O)(=O)N4CCCC4)cc32)c1C | 92% (inactive) |
| COc1cc(C2CC(=O)c3c([nH]c(C(=O)OCc4ccc(C)cc4)c3C)C2)cc(OC)c1OC (centres undefined) | 83% (inactive) |
| Cc1ccc(O)c(NC(=O)c2cc(-c3ccccc3O)no2)c1 | 80% (inactive) |
| CC(CN)(NS(=O)(=O)c1ccccc1)c1ccccc1 (centres undefined) | 84% (inactive) |
| COc1ccc(S(=O)(=O)c2cn(C)c3cc(N4CCOCC4)c(F)cc3c2=O)cc1 | 96% (inactive) |
| CCOC(=O)c1ccc(NC(=O)c2c(NCc3sccc3C)sc3c2CCCCC3)cc1 | 78% (inactive) |
| CCc1ccc(NC(=O)CC2C(=O)N(c3cccc(C)c3)C(=O)N2Cc2ccco2)cc1 (centres undefined) | 118% (inactive) |
| COc1ccccc1NC(=O)c1ccccc1C(=O)O | 82% (inactive) |

| SMILES | survival |
| --- | --- |
| Cc1cccc(-n2ncc3c(N4CCCCCC4)ncnc32)c1 | 92% (inactive) |
| COc1ccc(-n2nc(C(=O)N3CCC(C)CC3)c3c4ccccc4n(C)c3c2=O)cc1Cl | 87% (inactive) |
| COc1cc(NC(=O)N2CCC3(CC2)Nc2ccccc2-n2cccc23)cc(OC)c1OC | 101% (inactive) |
| CCOC(=O)c1ccc(NC(=O)Cn2nc(SC)c(S(=O)(=O)c3ccc(Cl)cc3)c2N)cc1 | 99% (inactive) |
| Fc1ccc(C(c2nnc(-c3ccccc3)o2)N2CCN(c3ccccc3)CC2)c(Cl)c1 (centres undefined) | 84% (inactive) |
| COc1ccccc1N1CCN(C(=O)c2cc3c(=O)oc4ccccc4c3s2)CC1 | 169% (inactive) |
| C=CCc1c(C)nc2nc(SCC(=O)Nc3ccc(C)c(C)c3)nn2c1C | 75% (inactive) |
| Clc1ccccc1OCCSc1nnc(-c2cccs2)o1 | 43% (inactive) |
| O=C(Nc1ccccc1-c1ccccc1)NC1CCN(CC(=O)N2CCOCC2)CC1 | 73% (inactive) |
| CCCCNC(=O)c1cc2c(=O)n3cccc(C)c3nc2s1 | 150% (inactive) |
| O=C(COc1ccccc1F)Nc1c(C(=O)Nc2cccc(F)c2)oc2ccccc12 | 75% (inactive) |
| O=C(Cc1ccccc1)Nc1cc(-c2nc3cc(Cl)ccc3o2)ccc1Cl | 68% (inactive) |
| CC(=O)Nc1nonc1-c1nnc(SCC(=O)Nc2cccc(C)c2C)n1-c1ccccc1 | 61% (inactive) |
| CCCSc1nc(-c2ccc(OC)cc2)cc(-c2ccccc2OC)c1C#N | 64% (inactive) |
| COc1cccc(CNC(=O)C(=O)NCC(c2ccco2)S(=O)(=O)c2cccs2)c1 (centres undefined) | 94% (inactive) |
| O=C(Cc1ccccc1)Nc1c(C(=O)Nc2ccccc2F)oc2ccccc12 | 83% (inactive) |
| CCS(=O)(=O)N1CC(=O)N(c2ccc(Cl)cc2)C(C)(C(=O)NC2CCCCC2)C1 (centres undefined) | 96% (inactive) |
| O=S(=O)(c1ccc2nc(N3CCN(c4ccccc4)CC3)ccc2c1)N1CCCCC1 | 6% (active) |
| CCN1CCN(c2cc(C)c3cc(NC(=O)c4ccc(OC)c(OC)c4)ccc3n2)CC1 | 44% (active) |
| COc1ccc(-c2noc(CCC(=O)N(C)c3ccccc3C)n2)cc1 | 80% (inactive) |
| CN(C)c1ccc(NC(=O)CN2C(=O)c3ccccc3Sc3ccc(C(=O)N4CCCC4)cc32)cc1 | -2% (active) |
| CC1=CC(C)C(/C=N/N=C(N)N)C(C)C1 (centres undefined) | 71% (inactive) |
| Cc1ccc(CNC(=O)c2nnn(Cc3ccc(F)cc3)c2N)cc1 | 91% (inactive) |

| SMILES | survival |
| --- | --- |
| COc1ccc(-c2nc(SCC(=O)NCCc3ccc(OC)c(OC)c3)n[nH]2)cc1 | 88% (inactive) |
| CC(NC(=O)C1CCN(C(=O)N2CCOc3ccc(Cl)cc32)CC1)c1ccccc1 (centres undefined) | 50% (inactive) |
| CCOC(=O)c1cc2c(=O)n3ccccc3nc2n(CC(C)C)c1=NC(=O)C(C)(C)Oc1ccc(Cl)cc1 | 31% (active) |
| CC(C)CC(=O)Nc1nnc2n1CCS2 | 99% (inactive) |
| COC(=O)c1cc2oc(C)cc2n1Cc1c(C)cc(C)cc1C | 46% (inactive) |
| CCOC(=O)C(=O)NCC(c1cccnc1)N1CCN(c2ccccc2)CC1 (centres undefined) | 65% (active) |
| CCOC(=O)CNS(=O)(=O)c1cc(-c2nnc(Nc3cccc(O)c3)c3ccccc23)ccc1C | 39% (active) |
| Cc1noc(-c2ccccc2OCC(=O)Nc2cccc([N+](=O)[O-])c2)n1 | 60% (inactive) |
| CCCC(=O)N(c1ccc2oc(-c3ccccc3)c(C(=O)OCC)c2c1)S(=O)(=O)c1ccc(C)cc1 | 140% (inactive) |
| Cc1ccc(-c2cc3c(N4CCN(c5cc(C)ccc5C)CC4)nccn3n2)cc1 | 68% (inactive) |
| CNC(=O)c1ccc(Nc2nnc(-c3ccc(C)c(S(=O)(=O)N4CCCCC4)c3)c3ccccc23)cc1 | 54% (active) |
| Cc1nn(-c2ccccc2)c2c1N(CCCC(=O)NCc1ccccc1)C(=O)CS2 | 99% (inactive) |
| CCc1ccc(NCc2cc3ccc(OC)cc3n(CC(=O)Nc3ccccc3OC)c2=O)cc1 | 79% (inactive) |
| CC(C)c1nn2c(=O)cc(COC(=O)C3CCCCC3)nc2s1 | 94% (inactive) |
| COc1cc(C(CC(=O)Nc2cccc(C(C)=O)c2)N2Cc3ccccc3C2=O)cc(OC)c1OC (centres undefined) | 67% (inactive) |
| Cc1ccc(NC2=C(c3ccc(C(F)(F)F)cc3)C(=O)c3ccccc32)cc1F | 28% (active) |
| c1ccc(-n2nc3ccc4nonc4c3n2)cc1 | 86% (inactive) |
| COc1ccc(C2CC(=O)c3cc(-c4nc(-c5cccc([N+](=O)[O-])c5)cs4)c(=O)n(-c4ccc(C)c(C)c4)c3C2)cc1 (centres undefined) | 156% (inactive) |
| CC(C)Oc1ccc(CNC(=O)c2cccc(NC(=O)N3CCSc4ncccc43)c2)cc1 | 88% (inactive) |
| CCc1ccccc1NC(=O)Nc1c(C)n(C)n(-c2ccccc2)c1=O | 88% (inactive) |
